Bioassay records (PubChem)
mHTT-CaM PPI inh: mHTT-calmodulin interaction abrogation; AID 1671202; AlphaScreen His-mHTT/GST-CaM binding, luminescence; inhibition, % at 15 µM; actives 3.6% (n = 190,000);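 further: 0% = both proteins with DMSO and 100% = one protein alone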
Pf apPOL inh: Pf-apPOL DNA polymerase inhibition; Recombinant Pf-apPOL, molecular beacon fluorescence, 1.5 h; inhibition, % at 10 µM; actives 0.25% (n = 210,000)
Numbers without * were called inactive; nt = not tested or not shown; ! = repeats disagree. The full list was thinned out, with hits kept by preference. No stated cut-off is given here; in the data, active means inhibition above about 50%; inactive means the rest.

SMILES	mHTT-CaM PPI inh	Pf apPOL inh
COc1cccc(COC2CCCN(C(=O)c3cccs3)C2)c1 (centres undefined)	-3.9	-3.2
CCCOC(=O)c1ccc(Oc2c(C)oc3cc(OC(=O)N(C)C)ccc3c2=O)cc1	8.1	-5.4
O=C(COc1ccc(Cl)cc1Cl)Nc1nnc(COc2ccccc2)o1	97.3*	-260.3
CCC(=O)Nc1ccc2c(c1)CC(C(=O)NCc1ccccc1C)CO2 (centres undefined)	-0.5	-0.2
CCn1cnc2c1CN(S(=O)(=O)c1c(C)noc1C)CC2	7.8	5.1
Nc1ccc2c(c1)OC1(CCCC1)O2	59.8*!	4.6
O=C(NN1CCOCC1)c1ccc(Br)cc1	-6.7	56.3*
O=[N+]([O-])c1cc(C=Nc2c(-c3ccco3)nc3ccccn23)ccc1Cl	33.0	0.4
O=C1C(=O)N(Cc2ccc(Cl)cc2)c2ccc(Cl)cc21	77.7*!	-7.0
Nc1nnc(SCC(=O)Nc2ccc3c(c2)OCO3)s1	nt	-9.6
O=C(COc1ccc(F)cc1)N1CCC(CCOc2ccccc2)CC1	69.5*	-2.8
COc1ccc(-n2nc(C(C)(C)C)cc2NC(=O)C2CCC2)cc1	1.2	-4.8
Cc1cc(N(C)C)n2nc(CN(C)Cc3ccccc3)nc2n1	9.8	-2.3
O=C1c2ccccc2C(=O)c2c1oc1c3c(ccc21)OCN(CCCn1ccnc1)C3	100.0*	6.2
CCN(C)c1cc2c(c3c1ccn3C)C1CCC2C1 (centres undefined)	53.0*	-7.2
CCCOc1ccc(C(=O)Nc2ccccc2C)cc1	-6.9	90.0*
COc1ccc(CN2CCc3c([nH]c4ccccc34)C2)cc1C	35.5	-3.3
COc1cc(OC)cc(C(=O)N2CCC3(CC2)NC(=O)N(Cc2ccc(C)cc2)C3=O)c1	11.3	-0.1
O=C(O)CCCN1C(=O)CC(N2C(=O)C(=CC=Cc3ccccc3)SC2=S)C1=O (centres undefined)	54.1*	-67.3
O=C(Nc1nccs1)C1CC(=O)N(CCc2c[nH]c3ccc(Cl)cc23)C1 (centres undefined)	63.2*	0.5
CC(=O)Nc1ccc(N=Cc2ccc(N(C)C)c([N+](=O)[O-])c2)cc1	6.0	-6.0
CCOC(=O)Nc1nnc(-c2ccccc2)s1	2.3	6.9
CCC(=O)Nc1ccc(C(=O)Nc2cc(Cl)ccc2O)cc1	1.4	-0.1
O=C1C(=O)N(Cc2ccc(Cl)cc2)c2ccc(S(=O)(=O)N3CCOCC3)cc21	92.0*	31.2
COc1ccc2nc(NS(=O)(=O)c3ccc([N+](=O)[O-])cc3)sc2c1	3.3	-1.8
SMILES	mHTT-CaM PPI inh	Pf apPOL inh
COc1ccc(OCC(=O)Nc2cccc(-c3nc4ncccc4o3)c2)cc1	3.0	4.7
c1csc(-c2nc(Cn3ccnc3)no2)c1	-4.2	-3.6
CN(C)c1ncncc1N1CCC(C(=O)NCc2cccnc2)CC1	2.5	0.4
COc1ccc([N+](=O)[O-])cc1C1=N/C(=C/c2ccc(OC)c(OC)c2OC)C(=O)O1	3.0	-4.6
Cc1ccc(N2C(=O)NC3CC2(C)Oc2ccc(Br)cc23)cc1Cl (centres undefined)	55.0*	-4.0
CC1CCN(S(=O)(=O)N2CCCC(C(=O)NC3CCCC3)C2)CC1 (centres undefined)	-13.0	-17.2
CCS(=O)(=O)N1CCC(c2nc3cccnc3n2CCOC)C1 (centres undefined)	3.3	-5.4
O=C(CC1CCN(C(=O)c2ccccc2Cl)CC1)NCc1ccccc1F	-7.3	-0.3
Cc1cccc(CNC(=O)c2nn(C)c3c2CN(C(=O)c2ccccc2F)CC3)c1	42.7	-6.9
O=C(Nc1cccc2ccc(-n3ccnc3)nc12)c1ccc2c(c1)OCO2	-10.1	-0.3
Nc1ncnc(Nc2c(F)cccc2F)c1[N+](=O)[O-]	-4.0	-5.4
COc1ccc(/C=C2\C=C(c3ccccc3)N(c3ccccc3O)C2=O)cc1	76.0*	3.0
O=C(NCc1ccc(F)cc1Cl)c1cn2ccccc2n1	-3.4	-0.1
Cn1c(COc2ccccc2)nn(C2c3ccccc3Oc3ccccc32)c1=S	54.3*	nt
CNC(=O)c1cc(Nc2nnc(-c3ccc(C)c(S(N)(=O)=O)c3)c3ccccc23)ccc1OC	26.9	6.0
O=C1OC(c2cccc(Cl)c2)=N/C1=C\c1cccs1	53.0*	4.3
COc1ccc(NC(=O)c2cc3n(n2)C(C(F)(F)F)CC(c2ccc(OC)c(OC)c2)N3)cc1 (centres undefined)	4.0	-1.3
CC(C)C(=O)NC(c1ccc2c(c1)OCO2)c1cc(Cl)c2cccnc2c1O (centres undefined)	62.0*	-7.6
CCOC(=O)/C=C1\CN(Cc2ccccc2)S(=O)(=O)c2ccc(C(F)(F)F)cc21	20.2	33.9
CCOc1ccc(C(=O)N2CCN=C2N2CCCC2)cc1	-2.9	-4.9
Cc1cc(=O)[nH]c(-c2ccccc2)n1	nt	-2.5
COC(=O)C1=C(C(=O)OC)SC2(S1)C(C(=O)OC)=C(C(=O)OC)SC1=C2c2cc(OC)ccc2NC1(C)C	62.6*	nt
